“And” between values parts separate entries of the source, which are not always exact repeats. Identical values can stand only once. Hit rate of the full screen: of about 5,500 compounds, about 2,000 (36%) were called active. Inconclusive results (about 18%) are left out. No stated cut-off is given here; in the data, active means normalized growth mostly below about 0.91 (no sharp cut-off); inconclusive means no clear call, values can overlap the other calls; inactive means mostly above about 0.92. Some of the results follow. Where a structure was tested more than once in an assay, its records may differ in their call.
Experiment: chemical genetic growth profiling, strain panel (AID 1159580);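 further: tested at 20 µM; growth read once vehicle control cultures reached saturation at 30 °C; 1 = growth at the plate median or of vehicle wells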
Details: S. cerevisiae deletion strains, growth OD
[1] = locus YBR021W, strain FUR4, stronger effect = lower value
[2] = locus YBR229C, strain ROT2, stronger effect = lower value
[3] = locus YCL029C, strain bik1, stronger effect = lower value
[4] = locus YDL035C, strain GPR1, stronger effect = lower value
[5] = locus YDL074C, strain BRE1, stronger effect = lower value
[6] = locus YDL101C, strain DUN1, stronger effect = lower value
[7] = locus YDL185W, strain tfp1, stronger effect = lower value
[8] = locus YDL192W, strain arf1, stronger effect = lower value
[9] = locus YDR101C, strain arx1, stronger effect = lower value
[10] = locus YDR162C, strain NBP2, stronger effect = lower value
[11] = locus YDR318W, strain mcm21, stronger effect = lower value
[12] = locus YDR388W, stronger effect = lower value
[13] = locus YDR502C, strain sam2, stronger effect = lower value
[14] = locus YEL061C, strain CIN8, stronger effect = lower value
[15] = locus YER110C, stronger effect = lower value
[16] = locus YER155C, strain BEM2, stronger effect = lower value
[17] = locus YER167W, strain BCK2, stronger effect = lower value
[18] = locus YGL078C, strain dbp3, stronger effect = lower value
[19] = locus YGL086W, strain mad1, stronger effect = lower value
[20] = locus YGL248W, strain PDE1, stronger effect = lower value
[21] = locus YGR078C, strain PAC10, stronger effect = lower value
[22] = locus YGR135W, strain pre9, stronger effect = lower value
[23] = locus YGR252W, strain gcn5, stronger effect = lower value
[24] = locus YHR030C, strain SLT2, stronger effect = lower value
[25] = locus YHR079C, strain IRE1 (second series), stronger effect = lower value
[26] = locus YHR094C, strain hxt1, stronger effect = lower value
[27] = locus YHR129C, strain ARP1, stronger effect = lower value
[28] = locus YHR200W, strain rpn10, stronger effect = lower value
[29] = locus YIL066C, strain RNR3, stronger effect = lower value
[30] = locus YIL073C, strain SPO22, stronger effect = lower value
[31] = locus YIL125W, strain kgd1, stronger effect = lower value
[32] = locus YIR030C, strain dcg1, stronger effect = lower value
[33] = locus YJL095W, strain BCK1, stronger effect = lower value
[34] = locus YJL134W, strain LCB3, stronger effect = lower value
[35] = locus YJL168C, strain set2, stronger effect = lower value
[36] = locus YJL187C, strain SWE1 (second series), stronger effect = lower value
[37] = locus YJR043C, strain POL32, stronger effect = lower value
[38] = locus YKL009W, strain mrt4, stronger effect = lower value
[39] = locus YKL068W, stronger effect = lower value
[40] = locus YKL085W, strain MDH1 (second series), stronger effect = lower value
[41] = locus YKL085W, strain MDH1, stronger effect = lower value
[42] = locus YKL190W, strain CNB1, stronger effect = lower value
[43] = locus YKR001C, strain vps1, stronger effect = lower value
[44] = locus YLR039C, strain RIC1, stronger effect = lower value
[45] = locus YLR058C, strain SHM2, stronger effect = lower value
[46] = locus YLR102C, strain apc9, stronger effect = lower value
[47] = locus YLR262C, strain YPT6, stronger effect = lower value
[48] = locus YLR268W, strain sec22, stronger effect = lower value
[49] = locus YLR330W, strain CHS5, stronger effect = lower value
[50] = locus YLR342W, strain FKS1 (second series), stronger effect = lower value
[51] = locus YLR371W, strain rom2, stronger effect = lower value
[52] = locus YLR418C, strain cdc73, stronger effect = lower value
[53] = locus YML016C, strain PPZ1, stronger effect = lower value
[54] = locus YML032C, strain rad52, stronger effect = lower value
[55] = locus YML124C, strain tub3, stronger effect = lower value
[56] = locus YMR078C, strain ctf18, stronger effect = lower value
[57] = locus YMR223W, strain ubp8, stronger effect = lower value
[58] = locus YMR263W, strain SAP30, stronger effect = lower value
[59] = locus YMR307W, strain GAS1, stronger effect = lower value
[60] = locus YNL067W, strain RPL9B, stronger effect = lower value
[61] = locus YNL233W, strain BNI4, stronger effect = lower value
[62] = locus YNL250W, strain rad50, stronger effect = lower value
[63] = locus YNL271C, strain bni1, stronger effect = lower value
[64] = locus YNL298W, strain CLA4, stronger effect = lower value
[65] = locus YNL307C, strain MCK1, stronger effect = lower value
[66] = locus YNR052C, strain pop2, stronger effect = lower value
[67] = locus YOL006C, strain TOP1, stronger effect = lower value
[68] = locus YOL147C, strain pex11, stronger effect = lower value
[69] = locus YOR061W, strain CKA2, stronger effect = lower value
[70] = locus YOR069W, strain VPS5, stronger effect = lower value
[71] = locus YOR136W, strain idh2, stronger effect = lower value
[72] = locus YOR144C, strain elg1, stronger effect = lower value
[73] = locus YOR184W, strain ser1, stronger effect = lower value
[74] = locus YOR316C, strain cot1, stronger effect = lower value
[75] = locus YPL055C, strain LGE1, stronger effect = lower value
[76] = locus YPR119W, strain clb2, stronger effect = lower value
[77] = locus YPR141C, strain kar3, stronger effect = lower value
[78] = locus YPR163C, strain tif3, stronger effect = lower value
[79] = locus YPR167C, strain met16, stronger effect = lower value
[80] = strain wtn01, stronger effect = lower value

Measured: normalized growth

COc1ccccc1-c1coc2cc(O)ccc2c1=O
inactive: [1] 0.987 | [2] 1.01 | [3] 1 | [4] 0.983 | [5] 1.02 | [6] 0.995 | locus YDL134C, strain PPH21, stronger effect = lower value 0.963 | [7] 0.999 | [8] 1 | [9] 0.996 | [10] 0.986 | [11] 1.01 | [12] 1.03 | [13] 1.02 | [14] 1.02 | [15] 1.02 | [16] 1.02 | [17] 1.03 | [18] 1 | [19] 1.01 | [20] 1.01 | [21] 0.995 | [22] 0.999 | [23] 0.88 | [24] 1.02 | [25] 1.02 | [26] 1.02 | [27] 1.03 | [28] 1.03 | [29] 1.01 | [30] 1.05 | [31] 1.02 | [32] 1.01 | [33] 1.04 | [34] 1.02 | [35] 1.02 | [36] 0.998 | [37] 0.971 | [38] 0.993 | [39] 1 | [40] 1 | [41] 1 | [42] 1.02 | [43] 0.979 | [44] 1.03 | [45] 1.01 | [46] 1.01 | [47] 0.991 | [48] 0.997 | [49] 1.03 | [50] 0.992 | [51] 1.02 | [52] 0.969 | [53] 1.04 | [54] 1.02 | [55] 1.01 | [56] 1.01 | [57] 0.999 | [58] 1 | [59] 0.909 | [60] 0.987 | [61] 1.02 | [62] 1.02 | [63] 1.02 | [64] 1 | [65] 1.02 | [66] 1.01 | [67] 1.08 | locus YOL012C, strain htz1 1.12 | [68] 1.01 | [69] 1.01 | [70] 1.02 | [71] 1.03 | [72] 0.999 | [73] 0.981 | [74] 1.03 | [75] 1 | locus YPL241C, strain CIN2, stronger effect = lower value 0.996 | [76] 1 | [77] 1.01 | [78] 1.02 | [79] 1.01 | [80] 0.986

COc1ccc(-c2coc3cc(OC)ccc3c2=O)cc1
inactive: locus YAL013W, strain DEP1, stronger effect = lower value 0.933 | [1] 1.02 | [3] 0.929 | [4] 0.905 | [5] 0.839 | [9] 0.92 | locus YDR150W, strain NUM1, stronger effect = lower value 0.94 | [15] 0.907 | [16] 1.01 | [17] 0.906 | [18] 0.936 | [23] 0.851 | locus YHR079C, strain IRE1, stronger effect = lower value 0.976 | [26] 0.949 | [30] 0.783 | [31] 0.941 | [32] 0.931 | [34] 0.941 | [35] 0.936 | [36] 0.891 | [37] 0.885 | locus YJR066W, strain TOR1, stronger effect = lower value 0.9 | locus YJR075W, strain HOC1, stronger effect = lower value 0.913 | [38] 0.92 | [42] 0.933 | [45] 0.906 | [46] 0.941 | locus YLR113W, strain HOG1, stronger effect = lower value 0.984 | [48] 0.919 | [51] 0.933 | [53] 0.922 | [54] 0.942 | [56] 0.929 | [57] 0.911 | [58] 0.898 | [59] 0.658 | [60] 0.886 | locus YNL183C, strain NPR1, stronger effect = lower value 0.921 | [61] 0.888 | [62] 0.943 | locus YNL322C, strain KRE1, stronger effect = lower value 0.936 | [66] 0.928 | [67] 0.589 | locus YOL012C, strain htz1 0.966 | [69] 0.899 | [70] 0.937 | [71] 0.971 | [72] 0.937 | locus YOR231W, strain MKK1, stronger effect = lower value 0.982 | [74] 0.928 | [75] 0.836 | locus YPL256C, strain CLN2, stronger effect = lower value 0.968 | [76] 0.947 | [77] 0.921 | [79] 0.943 | [80] 0.91
0.983 (inactive) and 0.669 (active): [33]
active: [2] 0.908 | [6] 0.891 | [7] 0.896 | [8] 0.898 | [10] 0.607 | [11] 0.912 | [12] 0.92 | [13] 0.907 | [14] 0.917 | [19] 0.906 | [20] 0.876 | [21] 0.811 | [22] 0.89 | [25] 0.922 | [27] 0.915 | [28] 0.906 | [29] 0.807 | [39] 0.93 | [40] 0.928 | [41] 0.928 | [43] 0.644 | [44] 0.48 | [47] 0.468 | [49] 0.874 | [50] 0.763 | [52] 0.736 | [55] 0.925 | [63] 0.918 | [64] 0.906 | [65] 0.543 | [68] 0.922 | [73] 0.783 | [78] 0.772
0.973 (inactive) and 0.882 (active): [24]

Reference: PubChem BioAssay AID1159580 (chemical genetic matrix, 2015)
